Measured values: the supplement of paper PMC10849652
About 8,800 targets were measured; listed, in parts, are those with a hit and a random draw of the rest. About 0.5% of all pairs of compound and target were hits. A number with no mark means an inactive call.

Experiments:
Experiment in all cases: log2 fold change, soluble protein after heating vs DMSO (PISA); higher = thermal stabilisation; K562 lysate, 10 uM; active = over 0.2 and 3.5 SD of the protein, either way, in both replicates (recomputed)
alvocidib = compound: CN1CC[C@H](c2c(O)cc(O)c3c(=O)cc(-c4ccccc4Cl)oc23)[C@H](O)C1 [alvocidib]
In short: (§1)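 Log-two fold change in thermal stability relative to solvent controls is reported from duplicates. For each sample, crude K562 extract from dounce-homogenised pellets in PBS pH 7.4 with 1 mM MgCl2, at 1 mg/mL protein, was treated with 10 μM compound for 30 min. Aliquots heated for 3 min across 48°C-58°C were pooled, brought to 0.5% NP-40 at 4°C and cleared at 21,000xg for 90 min. The supernatant was quantified by TMTpro 16plex LC-MS/MS with channel sums equalised.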

Tubastatin A = compound: CN1CCc2c(c3ccccc3n2Cc2ccc(C(=O)NO)cc2)C1 [Tubastatin A]
In short: as §1

[1] = compound: CNC(=O)C1=CC=CC=C1NC2=NC(=NC=C2Cl)NC3=C(C=C(C=C3)N4CCOCC4)OC
In short: as §1

defactinib = compound: CNC(=O)c1ccc(Nc2ncc(C(F)(F)F)c(NCc3nccnc3N(C)S(C)(=O)=O)n2)cc1 [defactinib]
In short: as §1

[2] = compound: CNc1nc(-c2ccc3c(N)n[nH]c3c2)cc(N2C[C@@H](C(=O)NC3CCCCC3)CC[C@H]2C)n1
In short: as §1

encorafenib = compound: COC(=O)N[C@@H](C)CNc1nccc(-c2cn(C(C)C)nc2-c2cc(Cl)cc(NS(C)(=O)=O)c2F)n1 [encorafenib]
In short: as §1

[3] = compound: COC(=O)[C@H](CCSC)NC(=O)C1=C(C=C(C=C1)NC[C@H](CS)N)C2=CC=CC=C2
In short: as §1

alisertib = compound: COc1cc(Nc2ncc3c(n2)-c2ccc(Cl)cc2C(c2c(F)cccc2OC)=NC3)ccc1C(=O)O [alisertib]
In short: as §1

[4] = compound: COc1cc2nc(-c3cc(F)ccc3O)nc(N[C@@H]3CNC[C@H]3C(C)(C)O)c2cc1OC
In short: as §1

gefitinib = compound: COc1cc2ncnc(Nc3ccc(F)c(Cl)c3)c2cc1OCCCN1CCOCC1 [gefitinib]
In short: as §1

lapatinib = compound: CS(=O)(=O)CCNCc1ccc(-c2ccc3ncnc(Nc4ccc(OCc5cccc(F)c5)c(Cl)c4)c3c2)o1 [lapatinib]
In short: as §1

pictilisib = compound: CS(=O)(=O)N1CCN(Cc2cc3nc(-c4cccc5[nH]ncc45)nc(N4CCOCC4)c3s2)CC1 [pictilisib]
In short: as §1

crizotinib = compound: C[C@@H](Oc1cc(-c2cnn(C3CCNCC3)c2)cnc1N)c1c(Cl)ccc(F)c1Cl [crizotinib]
In short: as §1

[5] = compound: C[C@H](C1=CC=C(C=C1)C(=O)NC2=C3C=CNC3=NC=C2)N
In short: as §1

duvelisib = compound: C[C@H](Nc1ncnc2nc[nH]c12)c1cc2cccc(Cl)c2c(=O)n1-c1ccccc1 [duvelisib]
In short: as §1

gandotinib = compound: Cc1cc(Nc2cc(CN3CCOCC3)c3nc(C)c(Cc4ccc(Cl)cc4F)n3n2)n[nH]1 [gandotinib]
In short: as §1

tozasertib = compound: Cc1cc(Nc2cc(N3CCN(C)CC3)nc(Sc3ccc(NC(=O)C4CC4)cc3)n2)n[nH]1 [tozasertib]
In short: as §1

doramapimod = compound: Cc1ccc(-n2nc(C(C)(C)C)cc2NC(=O)Nc2ccc(OCCN3CCOCC3)c3ccccc23)cc1 [doramapimod]
In short: as §1

bafetinib = compound: Cc1ccc(NC(=O)c2ccc(CN3CC[C@H](N(C)C)C3)c(C(F)(F)F)c2)cc1Nc1nccc(-c2cncnc2)n1 [bafetinib]
In short: as §1

[6] = compound: Cc1cccc(CC(=O)N2CCc3c2ccc(-c2cn(C)c4ncnc(N)c24)c3F)n1
In short: as §1

Sequence of UniProt O43709 (O43709 whole entry, looked up): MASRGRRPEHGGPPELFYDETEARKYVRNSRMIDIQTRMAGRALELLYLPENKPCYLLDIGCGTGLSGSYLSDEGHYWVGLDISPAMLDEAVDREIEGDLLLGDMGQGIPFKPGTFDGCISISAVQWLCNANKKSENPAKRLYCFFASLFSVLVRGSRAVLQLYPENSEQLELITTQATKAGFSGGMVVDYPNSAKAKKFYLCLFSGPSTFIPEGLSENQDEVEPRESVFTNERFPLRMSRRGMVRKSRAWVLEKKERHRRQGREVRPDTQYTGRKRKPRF
Sequence of UniProt P33681 (P33681 whole entry, looked up): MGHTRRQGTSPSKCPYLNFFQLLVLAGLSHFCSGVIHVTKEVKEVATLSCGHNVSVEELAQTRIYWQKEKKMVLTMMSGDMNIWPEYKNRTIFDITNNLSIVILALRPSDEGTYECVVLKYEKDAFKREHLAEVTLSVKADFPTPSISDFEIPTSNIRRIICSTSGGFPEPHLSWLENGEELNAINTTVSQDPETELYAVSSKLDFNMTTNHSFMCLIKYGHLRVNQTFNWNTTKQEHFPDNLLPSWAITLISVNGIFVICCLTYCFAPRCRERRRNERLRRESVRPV
Sequence of UniProt Q96LT7 (Q96LT7 whole entry, looked up): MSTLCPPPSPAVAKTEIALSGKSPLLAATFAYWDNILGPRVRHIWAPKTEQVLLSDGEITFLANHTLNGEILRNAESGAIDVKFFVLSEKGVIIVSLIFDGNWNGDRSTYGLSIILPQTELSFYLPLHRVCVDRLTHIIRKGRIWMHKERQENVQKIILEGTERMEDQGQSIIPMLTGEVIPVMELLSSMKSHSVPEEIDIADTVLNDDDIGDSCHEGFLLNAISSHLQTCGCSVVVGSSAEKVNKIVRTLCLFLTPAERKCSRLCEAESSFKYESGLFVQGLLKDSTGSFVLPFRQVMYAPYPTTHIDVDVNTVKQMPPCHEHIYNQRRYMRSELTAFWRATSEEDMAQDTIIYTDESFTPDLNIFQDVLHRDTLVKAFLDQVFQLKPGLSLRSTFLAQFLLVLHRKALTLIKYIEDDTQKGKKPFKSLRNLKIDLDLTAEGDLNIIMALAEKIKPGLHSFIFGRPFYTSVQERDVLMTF
Sequence of UniProt Q9Y6K0 (Q9Y6K0 whole entry, looked up): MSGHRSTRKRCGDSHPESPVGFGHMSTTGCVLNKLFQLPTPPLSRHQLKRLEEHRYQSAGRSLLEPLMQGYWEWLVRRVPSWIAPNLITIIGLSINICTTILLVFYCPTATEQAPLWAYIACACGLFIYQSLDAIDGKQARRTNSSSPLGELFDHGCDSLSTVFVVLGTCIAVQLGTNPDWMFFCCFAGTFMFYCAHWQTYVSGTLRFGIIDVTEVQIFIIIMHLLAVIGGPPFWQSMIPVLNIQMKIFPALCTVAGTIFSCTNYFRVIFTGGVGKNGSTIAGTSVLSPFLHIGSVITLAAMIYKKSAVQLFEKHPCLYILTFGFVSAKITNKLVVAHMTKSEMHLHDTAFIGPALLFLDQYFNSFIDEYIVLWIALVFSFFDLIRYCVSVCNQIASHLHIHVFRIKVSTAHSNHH
Sequence of UniProt O94986 (O94986 whole entry, looked up): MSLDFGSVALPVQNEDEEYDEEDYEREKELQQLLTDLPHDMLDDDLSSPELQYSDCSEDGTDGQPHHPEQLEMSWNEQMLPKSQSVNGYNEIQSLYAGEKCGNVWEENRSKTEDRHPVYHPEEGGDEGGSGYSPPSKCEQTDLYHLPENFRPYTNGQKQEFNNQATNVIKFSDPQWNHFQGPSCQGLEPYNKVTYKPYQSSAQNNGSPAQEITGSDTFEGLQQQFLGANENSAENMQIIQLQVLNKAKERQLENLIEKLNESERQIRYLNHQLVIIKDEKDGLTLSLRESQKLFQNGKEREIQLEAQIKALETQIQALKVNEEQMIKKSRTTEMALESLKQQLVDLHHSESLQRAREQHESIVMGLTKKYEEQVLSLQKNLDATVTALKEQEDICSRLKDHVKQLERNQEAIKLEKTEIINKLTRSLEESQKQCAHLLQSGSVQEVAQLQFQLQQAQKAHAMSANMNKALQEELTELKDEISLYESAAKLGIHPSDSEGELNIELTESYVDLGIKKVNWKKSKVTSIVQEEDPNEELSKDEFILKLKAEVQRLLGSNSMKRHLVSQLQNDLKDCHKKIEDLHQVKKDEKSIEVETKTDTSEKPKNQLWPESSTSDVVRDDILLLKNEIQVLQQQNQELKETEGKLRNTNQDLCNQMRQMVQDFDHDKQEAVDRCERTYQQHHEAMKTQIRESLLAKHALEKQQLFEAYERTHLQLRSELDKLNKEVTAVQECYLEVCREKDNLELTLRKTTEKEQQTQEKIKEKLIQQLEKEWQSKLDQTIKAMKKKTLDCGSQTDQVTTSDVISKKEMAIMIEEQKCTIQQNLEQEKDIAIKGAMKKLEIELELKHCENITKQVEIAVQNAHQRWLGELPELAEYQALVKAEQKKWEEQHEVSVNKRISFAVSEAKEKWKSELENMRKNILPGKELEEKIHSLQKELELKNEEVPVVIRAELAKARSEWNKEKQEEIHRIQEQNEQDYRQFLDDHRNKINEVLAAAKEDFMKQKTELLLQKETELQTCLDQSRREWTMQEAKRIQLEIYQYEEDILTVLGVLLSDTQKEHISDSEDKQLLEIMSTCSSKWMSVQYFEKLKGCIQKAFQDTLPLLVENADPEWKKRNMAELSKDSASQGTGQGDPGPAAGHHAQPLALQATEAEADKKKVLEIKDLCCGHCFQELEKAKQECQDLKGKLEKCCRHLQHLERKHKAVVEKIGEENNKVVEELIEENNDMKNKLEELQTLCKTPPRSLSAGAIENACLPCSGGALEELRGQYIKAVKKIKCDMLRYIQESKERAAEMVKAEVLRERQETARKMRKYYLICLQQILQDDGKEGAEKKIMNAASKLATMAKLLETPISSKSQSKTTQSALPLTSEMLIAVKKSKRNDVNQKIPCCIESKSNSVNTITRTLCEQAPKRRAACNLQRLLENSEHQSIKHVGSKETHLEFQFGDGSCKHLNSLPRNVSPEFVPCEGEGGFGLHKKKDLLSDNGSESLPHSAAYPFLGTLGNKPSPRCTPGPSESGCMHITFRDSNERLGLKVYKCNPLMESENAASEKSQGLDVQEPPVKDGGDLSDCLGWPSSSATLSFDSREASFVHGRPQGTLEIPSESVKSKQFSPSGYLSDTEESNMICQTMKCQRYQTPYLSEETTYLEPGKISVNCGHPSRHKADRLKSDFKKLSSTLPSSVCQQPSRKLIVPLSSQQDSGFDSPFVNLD
Sequence of UniProt O14965 (O14965 whole entry, looked up): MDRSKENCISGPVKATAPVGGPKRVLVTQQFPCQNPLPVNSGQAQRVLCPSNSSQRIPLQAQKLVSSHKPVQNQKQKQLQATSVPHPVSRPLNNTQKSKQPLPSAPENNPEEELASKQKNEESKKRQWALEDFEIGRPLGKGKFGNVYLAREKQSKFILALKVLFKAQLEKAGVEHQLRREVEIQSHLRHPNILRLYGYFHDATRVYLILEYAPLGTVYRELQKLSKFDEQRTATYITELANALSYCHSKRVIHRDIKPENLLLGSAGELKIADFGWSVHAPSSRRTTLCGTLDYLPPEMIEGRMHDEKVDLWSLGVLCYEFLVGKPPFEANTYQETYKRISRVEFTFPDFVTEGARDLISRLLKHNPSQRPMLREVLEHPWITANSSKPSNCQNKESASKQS
Sequence of UniProt P46527 (P46527 whole entry, looked up): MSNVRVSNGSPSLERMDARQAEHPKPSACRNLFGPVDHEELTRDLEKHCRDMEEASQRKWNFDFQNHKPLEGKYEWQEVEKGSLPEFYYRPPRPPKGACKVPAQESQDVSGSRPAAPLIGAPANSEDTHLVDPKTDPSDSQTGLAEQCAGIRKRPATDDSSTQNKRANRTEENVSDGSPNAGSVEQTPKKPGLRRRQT
Sequence of UniProt Q96SZ6 (Q96SZ6 whole entry, looked up): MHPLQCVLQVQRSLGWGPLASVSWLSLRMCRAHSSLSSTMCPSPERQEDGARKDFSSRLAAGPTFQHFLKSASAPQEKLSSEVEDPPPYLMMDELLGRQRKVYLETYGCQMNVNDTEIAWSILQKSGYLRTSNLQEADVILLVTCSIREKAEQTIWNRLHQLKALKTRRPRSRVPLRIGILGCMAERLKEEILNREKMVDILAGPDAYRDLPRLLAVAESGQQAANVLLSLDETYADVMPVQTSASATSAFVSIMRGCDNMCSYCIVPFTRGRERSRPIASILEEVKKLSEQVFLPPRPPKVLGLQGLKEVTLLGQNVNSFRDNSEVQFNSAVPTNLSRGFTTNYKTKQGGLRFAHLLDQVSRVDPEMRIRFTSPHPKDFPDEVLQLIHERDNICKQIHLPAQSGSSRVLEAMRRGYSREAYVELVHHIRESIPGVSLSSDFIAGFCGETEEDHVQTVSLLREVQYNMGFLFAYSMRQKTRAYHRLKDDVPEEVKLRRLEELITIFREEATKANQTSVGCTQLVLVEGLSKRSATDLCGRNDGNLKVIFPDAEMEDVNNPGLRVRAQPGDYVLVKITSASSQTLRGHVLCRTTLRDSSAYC
Sequence of UniProt Q9BRD0 (Q9BRD0 whole entry, looked up): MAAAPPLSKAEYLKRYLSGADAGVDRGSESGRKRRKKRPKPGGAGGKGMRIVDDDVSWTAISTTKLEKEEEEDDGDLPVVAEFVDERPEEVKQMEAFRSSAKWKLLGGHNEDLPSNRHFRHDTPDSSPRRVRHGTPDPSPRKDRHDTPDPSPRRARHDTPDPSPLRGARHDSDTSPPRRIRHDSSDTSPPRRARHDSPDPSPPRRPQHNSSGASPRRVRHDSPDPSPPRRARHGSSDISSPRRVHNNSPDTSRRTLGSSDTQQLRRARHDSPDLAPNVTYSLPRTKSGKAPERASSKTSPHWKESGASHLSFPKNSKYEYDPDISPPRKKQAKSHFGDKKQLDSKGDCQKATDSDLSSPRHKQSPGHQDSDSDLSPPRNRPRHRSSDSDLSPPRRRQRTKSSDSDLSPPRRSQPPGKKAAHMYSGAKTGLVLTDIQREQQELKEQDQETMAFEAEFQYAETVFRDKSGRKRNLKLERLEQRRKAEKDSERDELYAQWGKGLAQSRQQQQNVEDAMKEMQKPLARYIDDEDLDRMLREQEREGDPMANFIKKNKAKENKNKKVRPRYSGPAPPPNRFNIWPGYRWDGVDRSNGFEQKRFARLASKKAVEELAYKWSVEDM

| Target | log2 fold change (alvocidib) | log2 fold change (Tubastatin A) | log2 fold change [1] | log2 fold change (defactinib) | log2 fold change [2] | log2 fold change (encorafenib) | log2 fold change [3] | log2 fold change (alisertib) | log2 fold change [4] | log2 fold change (gefitinib) | log2 fold change (lapatinib) | log2 fold change (pictilisib) | log2 fold change (crizotinib) | log2 fold change [5] | log2 fold change (duvelisib) | log2 fold change (gandotinib) | log2 fold change (tozasertib) | log2 fold change (doramapimod) | log2 fold change (bafetinib) | log2 fold change [6] |
| --- | --- | --- | --- | --- | --- | --- | --- | --- | --- | --- | --- | --- | --- | --- | --- | --- | --- | --- | --- | --- |
| CEPT1 (UniProt Q9Y6K0) | -0.012 | 0.055 | -0.024 | 0 | -0.051 | 0.019 | -0.025 | 0.054 | -0.123 | -0.036 | -0.121 | -0.08 | -0.122 | -0.106 | -0.019 | -0.058 | 0.025 | -0.07 | -0.124 | 0.223 (active) |
| CDK2 (UniProt P24941) | 0.304 (active) | 0.021 | 0.08 | 0.196 | 0.048 | 0.016 | -0.012 | -0.01 | 0.072 | -0.012 | -0.026 | 0.028 | 0 | – | -0.026 | 0.403 (active) | 0.008 | 0.004 | 0.042 | -0.001 |
| AURKA (UniProt O14965) | -0.006 | 0.03 | 0.586 | 0.425 | 0.094 | -0.068 | 0.002 | 0.436 | -0.023 | -0.101 | -0.101 | 0.112 | – | -0.071 | -0.006 | 1 (active) | – | -0.061 | -0.09 | -0.062 |
| C9orf72 (UniProt Q96LT7) | 0.001 | 0 | -0.036 | – | 0.058 | 0.125 | 0.259 (active) | 0.014 | 0.102 | -0.106 | 0.061 | -0.112 | 0.082 | -0.075 | -0.072 | 0.035 | -0.196 | 0.03 | -0.043 | -0.009 |
| BUD13 (UniProt Q9BRD0) | 0.033 | -0.015 | -0.022 | – | 0.068 | 0.007 | 0.004 | 0.017 | – | 0.108 | – | 0.104 | -0.044 | -0.053 | 0.08 | 0.045 | 0.008 | 0.014 | -0.134 | 0.114 |
| C8orf37 (UniProt Q96NL8) | -0.146 | 0.022 | -0.035 | 0.281 | -0.099 | 0.018 | -0.011 | – | 0.162 | – | -0.095 | 0.006 | 0.043 | -0.559 (active) | 0.046 | -0.06 | 0.006 | 0.043 | 0.09 | 0.238 |
| BNIP3 (UniProt Q12983) | -0.065 | -0.058 | 0.076 | – | 0.081 | 0.015 | 0.018 | -0.043 | -0.128 | 0.021 | -0.031 | 0.049 | -0.054 | -0.371 (active) | -0.166 | 0.107 | -0.046 | -0.016 | 0.023 | 0.14 |
| BCORL1 isoform 3 (UniProt Q5H9F3) | -0.328 | -0.006 | -0.064 | -0.213 | 0.113 | 0.022 | 0.021 | – | – | – | – | – | -0.162 | -0.577 (active) | 0.1 | 0.238 | 0.049 | 0.117 | – | 0.475 |
| CDC25C (UniProt P30307) | 0.022 | -0.09 | 0.041 | 0.067 | -0.073 | 0.078 | 0.14 | 0.054 | 0.04 | -0.069 | -0.118 | -0.025 | – | -0.049 | -0.021 | -0.109 | 0.03 | -0.003 | 0.038 | 0.013 |
| CEP152 (UniProt O94986) | -0.077 | -0.061 | 0.019 | 0.019 | 0.182 | -0.064 | 0.04 | -0.007 | – | 0.008 | – | -0.013 | -0.22 | -0.089 | -0.017 | 0.006 | -0.114 | -0.057 | -0.071 | 0.058 |
| CDK5RAP1 (UniProt Q96SZ6) | 0.019 | -0.023 | -0.06 | 0.018 | -0.024 | -0.057 | 0.029 | -0.003 | – | -0.007 | – | 0.184 | -0.027 | 0.051 | -0.044 | 0.071 | 0.015 | 0 | 0.018 | -0.009 |
| BUD23 isoform 3 (UniProt O43709) | -0.126 | 0.14 | 0.026 | -0.046 | -0.052 | -0.017 | 0.036 | 0.082 | 0.085 | 0.054 | 0.052 | -0.017 | 0.07 | -0.305 (active) | 0.025 | 0.136 | -0.073 | -0.035 | -0.088 | 0.152 |
| AVEN (UniProt Q9NQS1) | -0.047 | -0.154 | 0.049 | -0.097 | 0.082 | 0.017 | 0.016 | 0.061 | – | -0.09 | – | 0.022 | -0.08 | -0.462 | 0.014 | 0.262 | 0.084 | 0.068 | -0.097 | 0.338 |
| CDKN1B (UniProt P46527) | 0.057 | 0.048 | 0.035 | 0.067 | -0.045 | 0.03 | -0.043 | – | 0.023 | – | 0.083 | -0.043 | 0.139 | 0.047 | -0.06 | -0.161 | -0.005 | -0.04 | -0.106 | -0.059 |
| BLOC1S6 (UniProt Q9UL45) | -0.028 | 0.033 | 0.051 | 0.014 | 0.082 | 0.147 | 0.056 | -0.22 | -0.036 | 0.047 | -0.018 | -0.037 | 0.062 | 0.048 | 0.021 | 0.031 | -0.11 | -0.011 | 0.033 | -0.066 |
| CD80 (UniProt P33681) | 0.071 | 0 | 0.014 | -0.085 | 0.11 | 0.016 | -0.082 | -0.345 | -0.011 | -0.001 | 0.122 | – | -0.007 | 0.395 (active) | 0.104 | -0.086 | 0.088 | -0.008 | – | 0.016 |
| C15orf39 (UniProt Q6ZRI6) | -0.04 | -0.188 | -0.031 | – | 0.089 | 0.047 | 0.059 | 0.036 | – | -0.067 | – | -0.04 | 0.043 | 0.025 | -0.049 | -0.076 | 0.097 | 0 | 0.19 | -0.055 |
| C5orf51 (UniProt A6NDU8) | 0.075 | -0.123 | -0.01 | -0.045 | -0.043 | -0.006 | 0.144 | 0.023 | 0.038 | 0.056 | 0.018 | -0.003 | -0.024 | 0.039 | -0.023 | -0.143 | -0.037 | -0.027 | -0.031 | -0.037 |
